Each structure is given as a SMILES string. The panel holds about 83,000 compounds, 20% with a hit somewhere; the sample as a whole holds those more often.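 How to read the values: 0–100, growth inhibition (40 = 60% inhibited); 0, no net growth; -100 to 0, cell death (-40 = 40% of starting cells died; -100 = all dead).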 A number with no mark means an inactive call. Calls of active or inactive are those of the source.

The experiment deals with EKVX NSCLC. Briefly: NCI-60 one-dose screen, 48 h (100 = growth as untreated, 0 = no growth, -100 = all killed). The conditions noted are these: 10 µM unless noted. The protocol: Growth inhibition of the EKVX human Non-Small Cell Lung tumor cell line is measured as a screen for anti-cancer activity. Cells are grown in 96 well plates and exposed to the test compound for 48 hours. Compounds are tested at a single concentration, which is 10^-5 M for most compounds. The reported endpoint is percent growth (GI% or GIPRCNT), where numbers from 0 - 100% represent growth inhibition, and numbers from -100% - 0 represent cell death. For example, a value of 40 represents 60% growth inhibition. A value of 0 means no net growth occurred over the course of the experiment. A value of -40 indicates 40% of cells at the beginning of the experiment died by the end of the experiment. A value of -100 means all cells are dead at the end of the experiment.
NCI-60 Human Tumor Cell Lines Screen was performed using the standard one-dose NCI protocol, which is described in more detail at https://dtp.cancer.gov/discovery_development/nci-60/default.htm.
Compounds with GIPRCNT values below 10 were considered active. Activity score was based on GIPRCNT using the following formula: […]
Score is 0 for GIPRCNT values of 100 or above, 50 for GIPRCNT values of 0, and 100 for GIPRCNT values of -100.
In the case of `CNC(=O)Nc1ccc(-c2ccc3ncnc(Nc4cccc(Cl)c4)c3c2)cc1`, the growth was 2% (active). Under `CS(=O)(=O)Nc1cc(-c2ccc3ncnc(Nc4ccc5c(cnn5Cc5ccncc5)c4)c3c2)cnc1Cl` stands 75.9%; under `COc1cc(Cc2cc(-c3ccccc3)nn(Cc3ccccc3)c2=O)cc(OC)c1OC`, 14.7%. Under `COc1ccccc1/C=C/C(=O)Nc1ccc(F)cc1` stands 73.2%.

Turning to `O=C1O[C@@H](c2ccccc2Cl)[C@@H]2c3cc4c(cc3CCN12)OCO4`, the growth is 101%. The same measure for `CCCCC#Cc1c(I)n(C2OC(CO[Si](C)(C)C(C)(C)C)C3OC(C)(C)OC32)c(=O)n(C(=O)c2ccccc2)c1=O` (stereo not given): 74.8%; for `O=C(Nc1cccnc1Nc1ccc(Cl)cc1)c1cn(Cc2cccc(Oc3ccccc3)c2)nn1`: 53.5%. Under `Nc1ncccc1O` stands 120%; under `OC1(c2ccccc2)c2ccccc2N(c2ccccc2)c2ccc(Cl)cc21` (stereo not given), -81.8% (active); under `COc1ccc(/C=N/NC(=O)Cn2c(-c3ccc(S(C)(=O)=O)cc3)nc3ccccc32)cc1`, 97%. For `COc1ccc(Cl)cc1Nc1nc(C(F)(F)F)ccc1C(=O)N/N=C/c1ccc([N+](=O)[O-])cc1`, the growth is 0.805% (active). On to `N#Cc1c(-c2cccc(Cl)c2)cc(-c2cccnc2)[nH]c1=O`, for which the growth is 100%.

As for `COc1ccc(Nc2ncc(I)c(NCCCNC(=O)C3CCC3)n2)cc1`, the growth was 21.9%. Under `CCN(CC)CCN1C(=O)c2c(c3c4ccccc4[nH]c3c3ccc4ccccc4c23)C1=O` stands 18.6%. Under `O=C(Nc1nc(Cl)nc(Nc2ccc(N3CCOCC3=O)cc2)n1)c1ccc(Cl)s1` stands 102%; under `CCOC(=O)c1cnn(CC(C)O)c1NC(=O)NCc1ccccc1C(F)(F)F` (stereo not given), 98.1%; under `Cc1ccc(Cc2cnc(NC(=O)/C=C/c3ccc(C)o3)s2)cc1`, 49.7%. As for `N#Cc1c(-c2ccccc2)nc2c(c(-c3ccccc3)nn2-c2ccccc2)c1-c1ccc(N2CCCCC2)cc1`, the growth was 99.5%. Under `COc1cccc(CNc2c3ccccc3nc3ccccc23)c1OC` stands 36.3%; under `O=CN1N=C(c2cccc(Nc3ccnc4cc(Cl)ccc34)c2)CC1c1ccc(Cl)cc1` (stereo not given), 49.1%. Under `C#Cc1cccc(NC(=O)C2CCCCN2C(=O)CCl)c1` (stereo not given) stands 19.6% [8.25 µM]. Under `O=C(/C=C/c1ccccc1Cl)c1cccc(OCCCCOc2cccc(C(=O)/C=C/c3ccccc3Cl)c2)c1` stands 107%; under `COc1cc2c(c(OC)c1OC)CCC(c1cccc(C(=O)Nc3ccc(Br)cc3)c1)O2` (stereo not given), 60.5%. As for `CCN(CC)C(=O)C1=C(C)NC(=O)NC1c1ccc2c(c1)OCO2` (stereo not given), the growth is 99%. The same measure for `Clc1ccc(Nc2nnc(CNc3ccccc3)c3ccccc23)cc1`: 16.9%. The same measure for `Cc1ccc(OCCOCCOCCOCCOCCOc2ccc(C)n(O)c2=S)c(=S)n1O`: 13.1%. For `CCn1cc(Cc2cc(C(=O)Nc3cc4cc(OC)c(OC)cc4c(C)n3)ccc2Cl)cn1`, the growth was 47.2%.

Turning to `COc1ccc(NC(=O)c2ccc(Nc3ncnc4c3cnn4-c3cccc(F)c3)cc2)cc1`, the growth was 101%.

In the case of `CCCCCCCCCCCCCCCCCCOc1ccccc1CC(=O)NCC[N+](C)(C)C`, the growth is 89.3%. The same measure for `C=C[C@@]1(C)CC(=O)[C@@H](C(C)(C)c2cn(C)c3ccc(Br)cc23)C[C@@H]1O[Si](C)(C)C(C)(C)C`: 99.3%; for `C=C(C)[C@@H]1CC[C@]2(C(=O)N3CCNCC3)CC[C@]3(C)[C@H](CC[C@@H]4[C@@](C)(CCC(=O)N5CCNCC5)[C@H](C(=C)C)CC[C@]43C)[C@@H]12`: 102%. Regarding `O=C(Nc1ccc(Nc2ccncc2)cc1)c1ccc(Nc2ccnc3ccc([N+](=O)[O-])cc23)cc1`, the growth is 107%. The same measure for `COc1cc(/C=C/c2cn[nH]c2-c2ccc(C)cc2)cc(OC)c1OC`: 47.8%; for `O=C(C1=Cc2cc3ccccc3n2Cc2cnnn21)c1ccc(F)cc1`: 96.2%.

`CN(C)CCC(=O)C1CC1`: the growth was 111%. The same measure for `CCN(CC)CCOc1ccc2c(-c3ccccc3)c(-c3ccc(OC)cc3)c(=O)oc2c1`: 83.9%. The same measure for `CNC(=O)c1cc(Oc2ccc3c(c2)sc2nc(-c4ccc(NC(=O)[C@@H](NC(=O)OC)C(C)C)cc4)cn23)ccn1`: 66.3%; for `O=c1oc2ccccc2cc1-c1nn(-c2ccccc2)cc1-c1nn[nH]n1`: 99.4%. The same measure for `Cc1cccc(NC(=O)Cn2cc(CN3CCN(c4ccnc5cc(Cl)ccc45)CC3)nn2)c1`: 87.7%. As to `CCOC(=O)NCCCC(=O)NCCc1ccccc1`, the growth was 112%.

(Values after PubChem BioAssay (NCI).)
